From PubChem BioAssay AID1159580 (chemical genetic matrix, 2015)
About 2,000 (36%) of roughly 5,500 compounds were called active. Another 18% or so got no clear call; they are omitted. No stated cut-off is given here; in the data, active means normalized growth mostly below about 0.91 (no sharp cut-off); inconclusive means no clear call, values can overlap the other calls; inactive means mostly above about 0.92. This is one part of the list.

Experiment: chemical genetic growth profiling, strain panel (AID 1159580);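 further: tested at 20 µM; growth read once vehicle control cultures reached saturation at 30 °C; 1 = growth at the plate median or of vehicle wells; lower values mean less growth of the strain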
Settings: growth OD

Measured: normalized growth

Cc1c(N(C)CS(=O)(=O)O)c(=O)n(-c2ccccc2)n1C
inactive: S. cerevisiae deletion strains, locus YJR075W, strain HOC1, hits give low values 1 | S. cerevisiae deletion strains, locus YKL009W, strain mrt4, hits give low values 1.03 | S. cerevisiae deletion strains, locus YKL068W, hits give low values 0.998 | S. cerevisiae deletion strains, locus YKL085W, strain MDH1 (second series), hits give low values 0.99 | S. cerevisiae deletion strains, locus YKL085W, strain MDH1, hits give low values 0.99 | S. cerevisiae deletion strains, locus YKL160W, strain elf1, hits give low values 1.02 | S. cerevisiae deletion strains, locus YKL190W, strain CNB1, hits give low values 1.01 | S. cerevisiae deletion strains, locus YKR001C, strain vps1, hits give low values 1.01 | S. cerevisiae deletion strains, locus YKR026C, strain gcn3, hits give low values 1.01 | S. cerevisiae deletion strains, locus YKR091W, strain srl3, hits give low values 1.01 | S. cerevisiae deletion strains, locus YLL001W, strain dnm1, hits give low values 1.01 | S. cerevisiae deletion strains, locus YLL026W, hits give low values 1.01 | S. cerevisiae deletion strains, locus YLL041C, strain sdh2, hits give low values 1 | S. cerevisiae deletion strains, locus YLR027C, strain aat2, hits give low values 1.01 | S. cerevisiae deletion strains, locus YLR039C, strain RIC1, hits give low values 0.92 | S. cerevisiae deletion strains, locus YLR058C, strain SHM2, hits give low values 0.987 | S. cerevisiae deletion strains, locus YLR102C, strain apc9, hits give low values 0.984 | S. cerevisiae deletion strains, locus YLR113W, strain HOG1, hits give low values 0.996 | S. cerevisiae deletion strains, locus YLR221C, strain rsa3, hits give low values 1.01 | S. cerevisiae deletion strains, locus YLR258W, strain gsy2, hits give low values 1.01 | S. cerevisiae deletion strains, locus YLR262C, strain YPT6 (second series), hits give low values 0.999 | S. cerevisiae deletion strains, locus YLR262C, strain YPT6, hits give low values 0.962 | S. cerevisiae deletion strains, locus YLR268W, strain sec22, hits give low values 0.992 | S. cerevisiae deletion strains, locus YLR320W, strain mms22, hits give low values 1.03 | S. cerevisiae deletion strains, locus YLR330W, strain CHS5, hits give low values 0.993 | S. cerevisiae deletion strains, locus YLR342W, strain FKS1 (second series), hits give low values 0.961 | S. cerevisiae deletion strains, locus YLR342W, strain FKS1, hits give low values 1.02 | S. cerevisiae deletion strains, locus YLR357W, strain rsc2, hits give low values 1.03 | S. cerevisiae deletion strains, locus YLR370C, strain arc18, hits give low values 1 | S. cerevisiae deletion strains, locus YLR371W, strain rom2, hits give low values 0.977 | S. cerevisiae deletion strains, locus YLR384C, strain iki3, hits give low values 1.01 | S. cerevisiae deletion strains, locus YLR418C, strain cdc73, hits give low values 0.948 | S. cerevisiae deletion strains, locus YML016C, strain PPZ1, hits give low values 0.99 | S. cerevisiae deletion strains, locus YML032C, strain rad52, hits give low values 0.999 | S. cerevisiae deletion strains, locus YML120C, strain ndi1, hits give low values 1.01 | S. cerevisiae deletion strains, locus YML124C, strain tub3, hits give low values 0.988 | S. cerevisiae deletion strains, locus YMR058W, strain fet3, hits give low values 1.01 | S. cerevisiae deletion strains, locus YMR078C, strain ctf18, hits give low values 0.978 | S. cerevisiae deletion strains, locus YMR125W, strain sto1, hits give low values 1.02 | S. cerevisiae deletion strains, locus YMR129W, hits give low values 1 | S. cerevisiae deletion strains, locus YMR205C, strain PFK2, hits give low values 1.02 | S. cerevisiae deletion strains, locus YMR223W, strain ubp8, hits give low values 0.962 | S. cerevisiae deletion strains, locus YMR231W, strain pep5, hits give low values 1.02 | S. cerevisiae deletion strains, locus YMR263W, strain SAP30, hits give low values 1.01 | S. cerevisiae deletion strains, locus YMR307W, strain GAS1, hits give low values 0.906 | S. cerevisiae deletion strains, locus YNL067W, strain RPL9B, hits give low values 1.01 | S. cerevisiae deletion strains, locus YNL071W, strain lat1, hits give low values 1.02 | S. cerevisiae deletion strains, locus YNL183C, strain NPR1, hits give low values 0.924 | S. cerevisiae deletion strains, locus YNL209W, strain ssb2, hits give low values 1.02 | S. cerevisiae deletion strains, locus YNL233W, strain BNI4, hits give low values 1 | S. cerevisiae deletion strains, locus YNL248C, strain rpa49, hits give low values 1.02 | S. cerevisiae deletion strains, locus YNL250W, strain rad50, hits give low values 0.969 | S. cerevisiae deletion strains, locus YNL271C, strain bni1, hits give low values 0.992 | S. cerevisiae deletion strains, locus YNL298W, strain CLA4, hits give low values 0.993 | S. cerevisiae deletion strains, locus YNL307C, strain MCK1, hits give low values 0.987 | S. cerevisiae deletion strains, locus YNL322C, strain KRE1 (second series), hits give low values 1.01 | S. cerevisiae deletion strains, locus YNL322C, strain KRE1, hits give low values 0.998 | S. cerevisiae deletion strains, locus YNR049C, strain mso1, hits give low values 1 | S. cerevisiae deletion strains, locus YNR052C, strain pop2, hits give low values 0.985 | S. cerevisiae deletion strains, locus YOL006C, strain TOP1, hits give low values 1.14 | S. cerevisiae deletion strains, locus YOL012C, strain htz1 0.803 | S. cerevisiae deletion strains, locus YOL147C, strain pex11, hits give low values 0.985 | S. cerevisiae deletion strains, locus YOR001W, strain rrp6, hits give low values 1.01 | S. cerevisiae deletion strains, locus YOR061W, strain CKA2, hits give low values 0.989 | S. cerevisiae deletion strains, locus YOR069W, strain VPS5, hits give low values 0.984 | S. cerevisiae deletion strains, locus YOR070C, strain gyp1, hits give low values 1.01 | S. cerevisiae deletion strains, locus YOR080W, strain dia2, hits give low values 1.01 | S. cerevisiae deletion strains, locus YOR083W, strain WHI5, hits give low values 1.02 | S. cerevisiae deletion strains, locus YOR106W, strain vam3, hits give low values 1.03 | S. cerevisiae deletion strains, locus YOR136W, strain idh2, hits give low values 0.986 | S. cerevisiae deletion strains, locus YOR144C, strain elg1, hits give low values 0.989 | S. cerevisiae deletion strains, locus YOR184W, strain ser1, hits give low values 1.03 | S. cerevisiae deletion strains, locus YOR231W, strain MKK1, hits give low values 0.996 | S. cerevisiae deletion strains, locus YOR265W, strain rbl2, hits give low values 1.01 | S. cerevisiae deletion strains, locus YOR270C, strain vph1, hits give low values 1.05 | S. cerevisiae deletion strains, locus YOR290C, strain snf2, hits give low values 1.01 | S. cerevisiae deletion strains, locus YOR316C, strain cot1, hits give low values 0.981 | S. cerevisiae deletion strains, locus YPL051W, strain arl3, hits give low values 1.01 | S. cerevisiae deletion strains, locus YPL055C, strain LGE1, hits give low values 1.05 | S. cerevisiae deletion strains, locus YPL078C, strain atp4, hits give low values 1.02 | S. cerevisiae deletion strains, locus YPL106C, strain sse1, hits give low values 1.02 | S. cerevisiae deletion strains, locus YPL240C, strain hsp82, hits give low values 1.01 | S. cerevisiae deletion strains, locus YPL256C, strain CLN2, hits give low values 1.01 | S. cerevisiae deletion strains, locus YPR119W, strain clb2, hits give low values 0.986 | S. cerevisiae deletion strains, locus YPR141C, strain kar3, hits give low values 0.981 | S. cerevisiae deletion strains, locus YPR163C, strain tif3, hits give low values 1.01 | S. cerevisiae deletion strains, locus YPR167C, strain met16, hits give low values 0.977 | S. cerevisiae deletion strains, strain wtn01, hits give low values 0.986 | S. cerevisiae strains, strain wild type, hits give low values 0.995
